In all, about 1,500 compounds went through this assay and about 390 (26%) were called active. How the calls were made is not given here. The list is a sample of the results. Results with a measured potency or affinity are listed apart.

This test deals with Histone-lysine N-methyltransferase NSD2 (Homo sapiens) (UniProt O96028). The test is described as follows: blockers of NSD2 H4 peptide methylation – biochemical, AlphaScreen, cherry-picked samples, dose response (AID 1053173).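 Further: 0% = neutral control wells and -100% = positive control wells on each plate.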 The settings on record: 120 min; series mostly up to 10 µM; activity change, negative = inhibition: at the top concentration. On the technique in general: Bead proximity is the source of the signal in Alpha formats.
Histone-lysine N-methyltransferase NSD2 (Homo sapiens), sequence (O96028 whole entry, looked up): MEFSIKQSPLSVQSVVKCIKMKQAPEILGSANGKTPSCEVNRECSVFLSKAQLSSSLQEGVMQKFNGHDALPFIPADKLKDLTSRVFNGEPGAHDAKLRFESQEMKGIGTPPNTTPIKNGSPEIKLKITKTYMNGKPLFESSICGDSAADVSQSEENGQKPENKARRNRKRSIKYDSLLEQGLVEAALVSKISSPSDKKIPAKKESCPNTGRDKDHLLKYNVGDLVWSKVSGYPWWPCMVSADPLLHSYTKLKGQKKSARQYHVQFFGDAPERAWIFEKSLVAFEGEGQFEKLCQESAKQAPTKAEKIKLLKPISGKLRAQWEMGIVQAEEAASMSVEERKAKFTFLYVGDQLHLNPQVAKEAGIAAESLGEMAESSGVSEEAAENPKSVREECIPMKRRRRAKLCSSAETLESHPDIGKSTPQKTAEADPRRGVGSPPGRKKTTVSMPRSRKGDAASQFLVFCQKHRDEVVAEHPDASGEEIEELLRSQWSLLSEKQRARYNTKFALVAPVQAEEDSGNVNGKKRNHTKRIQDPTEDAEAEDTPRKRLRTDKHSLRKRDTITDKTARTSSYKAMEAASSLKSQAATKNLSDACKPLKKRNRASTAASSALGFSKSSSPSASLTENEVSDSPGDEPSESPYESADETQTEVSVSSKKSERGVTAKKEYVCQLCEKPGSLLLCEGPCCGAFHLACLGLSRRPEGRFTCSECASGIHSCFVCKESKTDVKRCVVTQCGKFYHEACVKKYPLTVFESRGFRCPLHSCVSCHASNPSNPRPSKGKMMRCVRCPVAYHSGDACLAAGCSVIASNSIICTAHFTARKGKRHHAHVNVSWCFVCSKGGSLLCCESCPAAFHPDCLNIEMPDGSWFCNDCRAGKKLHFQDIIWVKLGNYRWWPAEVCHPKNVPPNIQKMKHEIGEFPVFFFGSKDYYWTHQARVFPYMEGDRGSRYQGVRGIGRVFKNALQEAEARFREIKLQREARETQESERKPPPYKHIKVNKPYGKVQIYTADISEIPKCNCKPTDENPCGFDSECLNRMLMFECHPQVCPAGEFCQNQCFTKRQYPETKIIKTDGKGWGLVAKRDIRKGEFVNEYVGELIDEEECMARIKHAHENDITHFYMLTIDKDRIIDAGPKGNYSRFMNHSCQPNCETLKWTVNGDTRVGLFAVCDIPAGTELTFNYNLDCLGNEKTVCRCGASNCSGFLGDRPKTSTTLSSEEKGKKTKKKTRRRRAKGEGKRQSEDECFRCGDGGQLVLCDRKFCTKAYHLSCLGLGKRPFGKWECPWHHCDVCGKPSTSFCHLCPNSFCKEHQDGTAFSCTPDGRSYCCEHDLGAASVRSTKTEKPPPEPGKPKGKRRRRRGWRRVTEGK
In the case of `COc1cccc(CN2C(=O)C(C)N(C(=O)c3c(F)cccc3F)c3ccccc32)c1` (centres undefined), the “activity change, negative = inhibition” value was -4.93% (inactive).

As for `CN1CCN(c2ccc(S(=O)(=O)N3CCOCC3)cc2NC(=O)COc2ccc(F)cc2Cl)CC1`, the “activity change, negative = inhibition” value was -1.77% (inactive).

For `COc1ccc(C2C(C(=O)/C=C/c3ccco3)=C(O)C(=O)N2CCN2CCOCC2)cc1OC` (centres undefined), the “activity change, negative = inhibition” value was 2.35% (inactive).

With `COc1ccc(CCNC(=O)Nc2ccc3c(c2)c(=O)n(C)n3CC=C(C)C)cc1OC`, the “activity change, negative = inhibition” value is 1.5% (inactive).

As for `CCc1nnc(NC(=O)c2ccc(COc3ccccc3)o2)s1`, the “activity change, negative = inhibition” value is 0.577% (inactive).

On to `CCc1nnc(NC(=O)c2ccc3ccccc3n2)s1`, for which the “activity change, negative = inhibition” value is -0.466% (inactive).

As to `CCC1(c2ccc(F)cc2)NC(=O)N(CC(=O)N(CCC#N)c2ccccc2)C1=O` (centres undefined), the “activity change, negative = inhibition” value is -0.318% (inactive).

Take `Cc1ccc(S(=O)(=O)N(C)C)cc1NC(=O)/C=C/c1cccs1`: the “activity change, negative = inhibition” value was 1.54% (inactive).

Consider `CC1(C)Cc2sc3c(=O)[nH]c(=S)[nH]c3c2CO1`, for which the “activity change, negative = inhibition” value was 1.02% (inactive).

For the compound `CCOc1ccc(N2CC(C(=O)NCCc3c[nH]c4ccc(OC)cc34)CC2=O)cc1` (centres undefined), the “activity change, negative = inhibition” value was 0.809% (inactive).

On to `Cc1ccc(NC(=O)Cn2nnc(C(=O)NCc3ccccc3)c2N)cc1C`, for which the “activity change, negative = inhibition” value is -0.362% (inactive).

Consider `Cc1cc(C(=O)COC(=O)c2ccc([N+](=O)[O-])o2)c(C)n1CC1CCCO1` (centres undefined), for which the “activity change, negative = inhibition” value was -9.09% (inactive).

With `COc1ccc(C(c2c(C)[nH]n(-c3ccccc3)c2=O)c2c(C)[nH]n(-c3ccccc3)c2=O)cc1OC`, the “activity change, negative = inhibition” value was -9% (inactive).

For the compound `COCCN(C(=O)CCC(=O)Nc1ccccn1)C(C(=O)NC(C)C)c1ccc(C)cc1` (centres undefined), the “activity change, negative = inhibition” value is -2.62% (inactive).

Consider `C/C(CC(=O)Nc1ccccn1)=N\NC(=O)C(=O)Nc1cccc(Cl)c1C`, for which the “activity change, negative = inhibition” value is -0.689% (inactive).

As for `Cc1[nH]n(-c2ccccc2)c(=O)c1C(C[N+](=O)[O-])c1ccc(F)cc1` (centres undefined), the “activity change, negative = inhibition” value is 1.48% (inactive).

Turning to `Cc1ccc(C(C[N+](=O)[O-])c2c(C)[nH]n(-c3ccccc3)c2=O)cc1` (centres undefined), the “activity change, negative = inhibition” value is -2.59% (inactive).

Take `CCN(CC)C(=O)COC(=O)C1=NN(c2cc(C)ccc2C)C(=O)CC1`: the “activity change, negative = inhibition” value was -3.17% (inactive).

As to `COC(=O)CCCC(=O)NC1CC(C)(C)Cc2c1cnn2-c1ccc(C)cc1` (centres undefined), the “activity change, negative = inhibition” value was -0.494% (inactive).

For `Cc1cccc(-c2nnc(SCC(=O)c3ccc(O)cc3O)n2C)c1`, the “activity change, negative = inhibition” value is 0.938% (inactive).

Consider `C=CCn1c(SCC(=O)N2CCN(c3ccccc3)CC2)nnc1-c1ccco1`, for which the “activity change, negative = inhibition” value is -4.63% (inactive).

Consider `C=CCn1c(SCc2ccc(C#N)cc2)nnc1-c1ccc(C)cc1`, for which the “activity change, negative = inhibition” value was -2.38% (inactive).

For the compound `CN(C)c1cccc2c1c(NC(=O)Nc1ccccc1)nn2C`, the “activity change, negative = inhibition” value was -5.26% (inactive).

Regarding `O=C(c1ccc2c(c1)OCO2)C1CCCN(Cc2ccc3cccc(F)c3n2)C1` (centres undefined), the “activity change, negative = inhibition” value was -1.24% (inactive).

In the case of `CCNc1ccccc(C(=O)/C=C/c2ccc3c(c2)OCO3)c1=O`, the “activity change, negative = inhibition” value was -2.99% (inactive).

Take `CC(Cc1c[nH]c2ccccc12)C(=O)NCc1ccco1` (centres undefined): the “activity change, negative = inhibition” value was -7.92% (inactive).

`CCOC(=O)N1CCN(C2=Nc3cccc4cccc2c34)CC1`: the “activity change, negative = inhibition” value was 0.355% (inactive).

Regarding `CSc1ncccc1C(=O)Nc1nc2c(C)cccc2s1`, the “activity change, negative = inhibition” value was 4.37% (inactive).

As for `Nc1ncnc(NCc2ccccc2)c1[N+](=O)[O-]`, the “activity change, negative = inhibition” value is 0.484% (inactive).

`COc1ccc(COc2ncnc3ccc(Br)cc23)cc1F`: the “activity change, negative = inhibition” value is 1.25% (inactive).

On to `COc1ccc(CCNC(=O)C2CCN(C(=O)c3ccccc3C)CC2)cc1`, for which the “activity change, negative = inhibition” value is 0.092% (inactive).

Turning to `Cc1cccc(N(CC(=O)NC(C)(C)C)C(=O)CS(=O)CC(=O)Nc2ccc3c(c2)OCO3)c1` (centres undefined), the “activity change, negative = inhibition” value is 0.013% (inactive).

As for `CC(=O)N1CCN(Cc2nc3cc(NC(=O)Cn4nc(C)c5ccccc5c4=O)ccc3n2C)CC1`, the “activity change, negative = inhibition” value is 1.58% (inactive).

`[O-][n+]1cccc2c(Br)cc(Br)c(O)c21`: the “activity change, negative = inhibition” value is -3.88% (inactive).

As for `OC(COc1ccc2ccccc2c1Cl)CN1CCOCC1` (centres undefined), the “activity change, negative = inhibition” value is -1.1% (inactive).

On to `CCCCN(CC)CCNC(=O)CN(C)S(=O)(=O)c1ccc2c(c1)c(=O)n(C)c(=O)n2C`, for which the “activity change, negative = inhibition” value was -9.9% (inactive).

As to `Cc1ccc(C(=O)Nc2ccc(CC(=O)O)cc2)o1`, the “activity change, negative = inhibition” value was -1.83% (inactive).

On to `CCCc1cc(Nc2ccccc2C)n2ncnc2n1`, for which the “activity change, negative = inhibition” value is 6.66% (inactive).

For `N#Cc1c(SCC(=O)OCc2ccccc2)nsc1SCC(=O)OCc1ccccc1`, the “activity change, negative = inhibition” value was -2.54% (inactive).

As to `Cc1cc(Cl)ccc1OCCCC(=O)N1CCOCC1`, the “activity change, negative = inhibition” value was 1.3% (inactive).

`CCN(CC)Cc1c(O)c(Cl)cc2c(C)cc(=O)oc12`: the “activity change, negative = inhibition” value was -7.42% (inactive).

With `O=S(=O)(c1ccc(-c2nnco2)cc1)N1CCCCC1`, the “activity change, negative = inhibition” value was -4.33% (inactive).

With `O=C1CC(N2CCOCC2)=NN1c1ccc([N+](=O)[O-])cc1`, the “activity change, negative = inhibition” value is -2.73% (inactive).

As to `O=C(CSc1nnc2ccccn12)NNC(=O)c1ccc([N+](=O)[O-])cc1`, the “activity change, negative = inhibition” value was -0.222% (inactive).

Regarding `O=C(c1ccc(N2CCOCC2)c([N+](=O)[O-])c1)N1CCN(Cc2ccccc2)CC1`, the “activity change, negative = inhibition” value is -3.51% (inactive).

With `c1cc(-c2ccoc2)n2ccnc2c1`, the “activity change, negative = inhibition” value was -3.71% (inactive).

Consider `CCN1C(=O)c2ccccc2S(=O)(=O)c2ccc(C(=O)NC(C)C)cc21`, for which the “activity change, negative = inhibition” value is -0.906% (inactive).

With `CC1CN(Cc2c(O)ccc3c(=O)c(-c4ccccc4Cl)coc23)CC(C)O1` (centres undefined), the “activity change, negative = inhibition” value is 0.635% (inactive).

For `CCCCN1C(=O)C(=Nc2cccc3cnccc23)c2ccccc21`, the “activity change, negative = inhibition” value is -3.19% (inactive).

Turning to `CN(C)CCNc1nc(-c2ccco2)c2c(c1C#N)CC(C)(C)OC2`, the “activity change, negative = inhibition” value was -1.66% (inactive).

For the compound `COc1ccc(C2CC(c3ccc(Cl)cc3)=NN2C(C)=O)cc1` (centres undefined), the “activity change, negative = inhibition” value is -1.06% (inactive).

On to `Cc1ccnc(N2CCC(C(=O)NC3CCCCCC3)CC2)n1`, for which the “activity change, negative = inhibition” value was -2.18% (inactive).

For `NC(=O)c1[nH]cnc1N=NN(CCO)Cc1ccccc1`, the “activity change, negative = inhibition” value was 0.49% (inactive).

For `CC(Oc1ccc(Cl)cc1Cl)C(=O)NC(Cc1ccccc1)C(=O)O` (centres undefined), the “activity change, negative = inhibition” value was 4.79% (inactive).
